High-throughput results (PubChem BioAssay)
CHX counter: counter-screen for Shiga toxin inhibitors: cycloheximide protein synthesis inhibition | cell reporter, cycloheximide protein synthesis inhibition counterscreen | actives 12% (n = 300,000) | max response, % | AID 2314; in the data active = max response mostly above about 13%, no sharp cut-off; inactive = mostly below about 14%; note: read at 38.3 µM for the half of the compounds with a filed dose
Pf growth 96h: inhibits malaria parasite growth, 96 h. Potency, µM (titrated, usually from 28.7 µM), usual class: inhibitors. actives 6.9% (n = 320,000). P. falciparum luciferase reporter growth, 96 h
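P. falciparum expressing integrated firefly luciferase grown in erythrocytes (2% hematocrit, 0.05% parasitemia final) with compounds for 96 hours at 37 C, 5% CO2. Growth inhibition read as loss of luminescence after adding luciferase detection reagent.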
Pf growth 48h: inhibits P. falciparum growth in the first generation, 48 h | P. falciparum luciferase growth in erythrocytes, 48 h | actives 5.9% (n = 310,000) | Potency, µM (titrated, usually from 28.7 µM), usual class: inhibitors
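Cell-based growth assay: transgenic P. falciparum expressing firefly luciferase, cultured in red cells within RPMI 1640 containing 0.5% w/v Albumax, 24 mM bicarbonate and gentamycin. A drop in luciferase activity indicates inhibition.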
Giardia FBPA inh: Giardia lamblia aldolase inhibition; actives 0.71% (n = 290,000); A8B2U2; Potency, µM (highest dose often 59.6 µM), usual class: inhibitors; AID 2451; purified Giardia FBPA; note: nearly all actives have a fitted effect of over 55% in size
Target sequence (A8B2U2 whole entry, looked up): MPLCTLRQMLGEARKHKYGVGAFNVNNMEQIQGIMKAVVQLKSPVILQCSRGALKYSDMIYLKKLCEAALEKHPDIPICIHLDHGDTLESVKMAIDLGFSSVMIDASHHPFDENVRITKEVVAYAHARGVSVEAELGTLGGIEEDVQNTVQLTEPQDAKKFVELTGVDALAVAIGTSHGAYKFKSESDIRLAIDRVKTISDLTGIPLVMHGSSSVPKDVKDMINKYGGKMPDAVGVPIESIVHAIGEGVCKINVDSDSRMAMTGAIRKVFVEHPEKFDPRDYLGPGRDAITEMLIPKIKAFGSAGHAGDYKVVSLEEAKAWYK
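Giardia FBPA (40 nM reagent) was preincubated 10 min at RT with compound (up to 57.5 uM final), then substrate plus GAPDH/TPI/NAD/arsenate coupling system with diaphorase/resazurin was added; resorufin fluorescence (525/598 nm) was read after 20 min.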
Shiga toxin inh: blocks Shiga toxin action in Vero cells. inhibition, % at 38.7 µM. Vero cells, Shiga toxin protein synthesis inhibition reporter. AID 2315. actives 9.2% (n = 290,000); in the data active = inhibition mostly above about 28%, no sharp cut-off; inactive = mostly below about 43%
NS1 function inh: inhibitors of influenza NS1 protein function; Potency, µM (top dose mostly 46.1 µM); actives 0.4% (n = 270,000); calls by dose curve; note: actives are rising curves; nearly all actives have a fitted effect of over 50% in size
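Compounds were scored for reversing the slow growth caused by influenza A NS1 in S. cerevisiae, measured by optical density at 600 nm. Assay medium contained 2% galactose at pH 6.0; NS1-free yeast of the same strain were the positive control.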
A number is an active result; [ ] = another dose, or the depositor's remark. Shown are actives, neighbours in structure and some others; about 21% of the full set was active somewhere. Unless noted, calls come from the whole dose curve; as a rule, active = well fitted curve in the direction sought with a large enough effect; inconclusive = small, poorly fitted or top-dose-only effect, or another doubt; inactive = no such curve, though single readings can be large; an effect the other way counts as inactive or inconclusive.

Screening Cc1c(/C=C/C(=O)c2ccc(Cl)s2)cnn1C returned CHX counter 27, Pf growth 96h inactive, Pf growth 48h inactive, Giardia FBPA inh inconclusive, Shiga toxin inh inactive and NS1 function inh inactive.
Screening CCCOc1ccc(Cc2c(Cl)nc(SC)nc2OC)cc1 returned CHX counter inactive, Pf growth 96h inactive, Pf growth 48h inactive, Giardia FBPA inh inactive, Shiga toxin inh inactive and NS1 function inh inactive.
Screening C/C(=N\Nc1cccc([N+](=O)[O-])c1)c1ccccc1O returned CHX counter 32.7, Pf growth 96h inactive, Pf growth 48h inactive, Giardia FBPA inh inactive and Shiga toxin inh 72.8.
Screening O=C(Nc1ccccn1)c1ccc(C(=O)Nc2ccccn2)cc1 returned CHX counter inactive, Pf growth 96h inactive, Pf growth 48h inactive, Giardia FBPA inh inactive, Shiga toxin inh inactive and NS1 function inh inactive.
`CCC1(CC)NC(=O)N(CC(=O)OCC(=O)Nc2sccc2C#N)C1=O` gave CHX counter inactive, Pf growth 96h inactive, Pf growth 48h inconclusive, Giardia FBPA inh inactive and Shiga toxin inh inactive.
For COc1ccc(S(=O)(=O)N2CCCCC2)cc1NC(=O)Cc1c[nH]c2ccccc12 the results were CHX counter inactive, Pf growth 96h 8.3µM, Pf growth 48h inconclusive, Giardia FBPA inh inactive, Shiga toxin inh inactive and NS1 function inh inconclusive.
For CC1CCCCN1C(=O)Cn1nnc(-c2cccnc2)n1 (configuration not stated) the results were CHX counter inactive, Pf growth 48h inconclusive, Giardia FBPA inh inactive, Shiga toxin inh inactive and NS1 function inh inactive.
For COc1ccc(C(=C2C(=O)Nc3ccccc32)c2ccc(OC)cc2)cc1 the results were CHX counter inactive, Giardia FBPA inh inactive and Shiga toxin inh inactive.
CCOc1ccc2nc(SCC(=O)N3c4ccccc4Sc4ccccc43)c(C#N)cc2c1 was read as CHX counter inactive, Pf growth 96h inconclusive, Pf growth 48h 10.4µM, Giardia FBPA inh inactive, Shiga toxin inh inactive and NS1 function inh inactive.
`Cc1ccc(CC(=O)N2CCN(c3ccccc3F)CC2)cc1` gave CHX counter 13.1, Pf growth 96h inconclusive, Pf growth 48h inactive, Giardia FBPA inh inactive, Shiga toxin inh inactive and NS1 function inh inactive.
Screening CO/N=C(/C(=O)NC1C(=O)N2C(C(=O)O)=C(COC(N)=O)CSC12)c1ccco1 (configuration not stated) returned Giardia FBPA inh inactive.
`Cc1ccc(/C=c2/sc3n(c2=O)CCCN=3)o1` gave CHX counter 35, Pf growth 96h inactive, Pf growth 48h inactive, Giardia FBPA inh inconclusive, Shiga toxin inh 60 and NS1 function inh inactive.
For O=C1N=C2SCCN2C(=O)C1Cc1ccc(Cl)cc1 (configuration not stated) the results were Pf growth 96h inactive and Pf growth 48h inactive.
Screening CNC(=S)N/N=C/c1c(C)nn(-c2cccc(Cl)c2)c1Cl returned CHX counter inactive, Pf growth 96h inactive, Pf growth 48h inactive, Giardia FBPA inh inactive, Shiga toxin inh inactive and NS1 function inh inactive.
`CCOc1ccc(-n2c(-c3ccccc3)c[n+]3c2CCC3)cc1` gave CHX counter inactive, Pf growth 96h inconclusive, Pf growth 48h inconclusive, Giardia FBPA inh inactive, Shiga toxin inh inactive and NS1 function inh inactive.
Cc1nn(-c2nc3ccccc3s2)c(N)c1Sc1ccc(F)cc1 was read as CHX counter 20, Pf growth 96h inconclusive, Pf growth 48h inactive, Giardia FBPA inh inactive, Shiga toxin inh 48 and NS1 function inh inactive.
`COc1ccc(-c2cc(-c3ccc(Cl)cc3)n[nH]2)c(O)c1` gave CHX counter 37, Pf growth 96h inactive, Pf growth 48h inconclusive, Giardia FBPA inh inactive, Shiga toxin inh 92 and NS1 function inh inactive.
CC(=O)c1sc2nc(-c3ccco3)ccc2c1N was read as CHX counter 32, Pf growth 96h inactive, Pf growth 48h inactive, Giardia FBPA inh inconclusive, Shiga toxin inh 76 and NS1 function inh inactive.
Screening O=C(Nc1nccs1)c1cc2sccc2n1Cc1ccc(F)cc1 returned CHX counter 18, Pf growth 96h inactive[5.75 µM], Pf growth 48h 13µM, Giardia FBPA inh inactive, Shiga toxin inh inactive and NS1 function inh inactive.
For CCCOc1ccc(N/C=C/C(=O)c2cc(OC)c(OC)c(OC)c2)cc1 the results were CHX counter inactive, Pf growth 96h inactive, Pf growth 48h inactive, Giardia FBPA inh inactive and NS1 function inh inactive.
`O=c1[nH]c(C2CCN(S(=O)(=O)c3ccc4c(c3)OCCO4)CC2)nc2c1nnn2Cc1ccc(F)cc1` gave CHX counter inactive, Pf growth 96h inactive, Pf growth 48h 1.5µM, Giardia FBPA inh inactive, Shiga toxin inh inactive and NS1 function inh inactive.
Screening O=C(CNC(=O)c1ccc(S(=O)(=O)N2CCCC2)cc1)N/N=C/c1ccc(Cl)cc1Cl returned CHX counter inactive, Pf growth 96h inactive, Pf growth 48h inactive, Giardia FBPA inh inactive, Shiga toxin inh inactive and NS1 function inh inactive.
`COc1ccc(/C=N/NC(=O)CSc2ccccc2)cc1OC` gave CHX counter 14, Pf growth 96h inactive, Pf growth 48h inactive, Giardia FBPA inh inactive, Shiga toxin inh inactive and NS1 function inh inactive.
Screening COc1ccc(CCNC(=O)c2ccc(NS(=O)(=O)c3c(C)noc3C)cc2)cc1OC returned CHX counter inactive, Pf growth 96h inactive, Pf growth 48h inconclusive, Giardia FBPA inh inactive, Shiga toxin inh inactive and NS1 function inh inactive.
`Cn1nnnc1SCC(=O)c1cccs1` gave CHX counter inactive, Pf growth 96h inactive, Pf growth 48h inactive, Giardia FBPA inh inactive, Shiga toxin inh inactive and NS1 function inh inactive.
Screening CCOC(=O)C1CCN(C(=O)Cn2nc(C)n3cccc3c2=O)CC1 returned CHX counter inactive, Pf growth 96h inactive, Pf growth 48h inactive, Shiga toxin inh inactive and NS1 function inh inactive.
C/C(Cl)=C\Cn1c(NCCc2ccccc2)nc2c1c(=O)n(C)c(=O)n2C was read as CHX counter inactive, Pf growth 96h inactive, Pf growth 48h 9.3µM, Giardia FBPA inh inactive, Shiga toxin inh inactive and NS1 function inh inactive.
COc1ccccc1C(=O)NCC(=O)N/N=C(\C)Cc1ccccc1 was read as CHX counter inactive, Pf growth 96h inactive, Pf growth 48h inactive, Giardia FBPA inh inactive, Shiga toxin inh inactive and NS1 function inh inactive.
Screening CCOCCCn1c(=S)[nH]c2cc(C(=O)NCCCN(CC)CC)ccc2c1=O returned CHX counter inactive, Pf growth 96h inconclusive, Pf growth 48h inactive, Giardia FBPA inh inactive and Shiga toxin inh inactive.
Screening N#Cc1ccsc1NC(=O)CSc1nnc(-c2ccccc2)o1 returned CHX counter 31.0, Pf growth 48h inactive, Giardia FBPA inh inconclusive, Shiga toxin inh 87.1 and NS1 function inh inactive.
For CCCOc1cccc(C(=O)Nc2cccc(NC(=O)c3ccco3)c2)c1 the results were CHX counter 14, Pf growth 48h inconclusive, Giardia FBPA inh inactive, Shiga toxin inh inactive and NS1 function inh inactive.
